Cytotoxicity call data for 40 compounds are collected here from the antibiotic and cytotoxicity screens of Wong et al. (2023).

Out of some 39,000 compounds screened, about 3,300 (8.5%) were called active. The full list was thinned out, with actives kept by preference.

The test relates to HepG2. Nature of the test: cytotoxicity call (relative viability < 0.9). Conditions: 10 µM.
As to `Cc1[nH]c(=O)[nH]c(=O)c1S(=O)(=O)N1CCC(C(=O)N[C@H](C)c2ccccc2)CC1`, the cytotoxicity call was “inactive”.
As for `C[C@H]1CCCCO[C@H](CN(C)Cc2ccccc2)[C@@H](C)CN([C@@H](C)CO)C(=O)c2cc(NC(=O)c3ccncc3)ccc2O1`, the entry is “inactive”; as for `Cc1ccc(S(=O)(=O)N(C)C[C@H]2OCCCC[C@@H](C)Oc3ccc(NC(=O)Nc4ccc5c(c4)OCO5)cc3C(=O)N([C@H](C)CO)C[C@@H]2C)cc1`, “inactive”.
The entry for `C[C@@H]1CN([C@@H](C)CO)C(=O)Cc2cc(NC(=O)NC3CCCCC3)ccc2O[C@H]1CN(C)Cc1ccc(-c2ccccc2)cc1` is “inactive”; for `C[C@H]1CCCCO[C@H](CN(C)S(C)(=O)=O)[C@@H](C)CN([C@@H](C)CO)C(=O)c2cc(NS(=O)(=O)c3cn(C)cn3)ccc2O1` it is “inactive”; for `C[C@@H]1CN([C@@H](C)CO)C(=O)Cc2cc(NC(=O)Nc3ccc(C(F)(F)F)cc3)ccc2O[C@@H]1CN(C)Cc1ccc(C(=O)O)cc1` it is “inactive”.
The entry for `C[C@@H]1CCCCO[C@@H](CN(C)S(=O)(=O)c2ccc(F)cc2)[C@@H](C)CN([C@H](C)CO)C(=O)c2cc(NC(=O)Nc3ccc(F)cc3)ccc2O1` is “inactive”; for `C[C@@H]1CN([C@H](C)CO)C(=O)Cc2cc(NC(=O)CCC(F)(F)F)ccc2O[C@@H]1CN(C)Cc1ccc(C(=O)Nc2ccccc2N)cc1` it is “inactive”; for `C[C@@H]1CN([C@@H](C)CO)C(=O)c2cc(NC(=O)CCCN(C)C)ccc2O[C@H]1CN(C)S(=O)(=O)c1ccc(F)cc1` it is “inactive”.
Turning to `CCOC(=O)CSc1nc(=O)cc(C)[nH]1`, the cytotoxicity call is “inactive”.
The entry for `O=C(C[C@@H]1CC[C@@H](NC(=O)CN2CCOCC2)[C@H](CO)O1)NCCc1ccccc1` is “inactive”.
As for `CCO[C@@H]1OC(C(=O)N2CCN(Cc3ccccc3)CC2)=C[C@H](c2ccc(C(F)(F)F)cc2)[C@H]1CCCOC(=O)NCCCCCC(=O)NO`, the entry is “inactive”; as for `C[C@@H]1CN([C@H](C)CO)C(=O)c2cc(NS(=O)(=O)c3cccs3)ccc2O[C@@H](C)CCCCO[C@@H]1CN(C)Cc1ccc(C(F)(F)F)cc1`, “inactive”.
`NNC(=S)Nc1cccc(F)c1`: the cytotoxicity call is “inactive”.
The entry for `C[C@H]1CN([C@@H](C)CO)C(=O)c2cccc(NC(=O)C3CCOCC3)c2O[C@H]1CN(C)S(=O)(=O)c1ccccc1` is “inactive”; for `C[C@H](CO)N1C[C@H](C)[C@@H](CN(C)C(=O)Nc2cccc3ccccc23)OCCCC[C@H](C)Oc2ccc(NC(=O)Nc3ccc4c(c3)OCO4)cc2C1=O` it is “inactive”.
The entry for `COc1ccc(CN(C)C[C@@H]2OCCCC[C@@H](C)Oc3ccc(NC(=O)NC4CCCCC4)cc3C(=O)N([C@H](C)CO)C[C@@H]2C)cc1` is “inactive”; for `CC(C)CC#Cc1ccc2c(c1)O[C@H](CN(C)C(=O)C1CCOCC1)[C@@H](C)CN([C@H](C)CO)S2(=O)=O` it is “inactive”.
The entry for `Cc1coc(C)c1C(=O)O[C@@H]1O[C@@H](C)[C@H](O)[C@@H](O)[C@H]1O` is “active”.
`C[C@H]1CCCCO[C@@H](CN(C)C(=O)Nc2ccc(C(F)(F)F)cc2)[C@@H](C)CN([C@@H](C)CO)C(=O)c2cc(NC(=O)Nc3ccc(F)cc3)ccc2O1`: the cytotoxicity call is “inactive”.
As for `Cl.Cl.OCCOCCN1CCN(C(c2ccccc2)c2ccc(Cl)cc2)CC1` (stereo not given), the entry is “inactive”.
The entry for `C[C@H]1CN([C@@H](C)CO)C(=O)Cc2cc(NC(=O)CCC(F)(F)F)ccc2O[C@@H]1CN(C)C(=O)Nc1cccc2ccccc12` is “inactive”; for `C[C@@H]1CN([C@H](C)CO)C(=O)c2cc(NS(=O)(=O)c3ccccc3)ccc2O[C@@H]1CN(C)C(=O)Nc1cccc2ccccc12` it is “active”.
As for `C[C@@H]1CN([C@@H](C)CO)C(=O)Cc2cc(NC(=O)Nc3cccc4ccccc34)ccc2O[C@H]1CN(C)Cc1ccc2c(c1)OCO2`, the entry is “active”.
For `C[C@@H]1CN([C@@H](C)CO)C(=O)Cc2cc(NS(=O)(=O)c3cn(C)cn3)ccc2O[C@H]1CN(C)S(=O)(=O)c1ccc(Cl)cc1`, the cytotoxicity call is “inactive”.
The entry for `C[C@@H]1CN([C@H](C)CO)C(=O)Cc2cc(NC(=O)Nc3ccc(F)cc3)ccc2O[C@@H]1CN(C)Cc1ccc(Cl)c(Cl)c1` is “active”; for `C[C@@H]1CN([C@H](C)CO)C(=O)c2cc(NC(=O)C3CCCCC3)ccc2O[C@@H]1CN(C)C(=O)Nc1ccc(C(F)(F)F)cc1` it is “inactive”.
On to `C[C@H]1CN([C@@H](C)CO)C(=O)c2cc(NC(=O)CCCN(C)C)ccc2O[C@@H]1CN(C)Cc1ccccc1`, for which the cytotoxicity call was “inactive”.
The entry for `O=C(C[C@H]1C=C[C@H](NC(=O)c2ccc3c(c2)OCO3)[C@H](CO)O1)NCc1ccc(Oc2ccccc2)cc1` is “inactive”; for `COc1cc(C(=O)OCCCN2CCN(CCCOC(=O)c3cc(OC)c(OC)c(OC)c3)CC2)cc(OC)c1OC` it is “inactive”; for `CCCC(=O)Nc1ccc2c(c1)C(=O)N(C)[C@@H]1CC[C@@H](CC(=O)NCCN3CCCCC3)O[C@H]1CO2` it is “inactive”.
As for `C[C@@H]1CN([C@H](C)CO)C(=O)Cc2cc(NC(=O)Nc3cccc4ccccc34)ccc2O[C@@H]1CN(C)CC1CCCCC1`, the entry is “active”; as for `C[C@@H]1CN([C@@H](C)CO)C(=O)c2cccc(NS(=O)(=O)c3cn(C)cn3)c2O[C@@H]1CN(C)S(=O)(=O)c1ccc(F)cc1`, “inactive”.
As for `C[C@H](CO)N1C[C@H](C)[C@@H](CN(C)C(=O)Nc2ccc3c(c2)OCO3)Oc2ccc(NC(=O)Cn3cnnn3)cc2C1=O`, the entry is “inactive”; as for `C[C@@H]1CCCCO[C@@H](CN(C)Cc2ccc(Cl)c(Cl)c2)[C@@H](C)CN([C@H](C)CO)C(=O)c2cc(NC(=O)Nc3ccc(C(F)(F)F)cc3)ccc2O1`, “inactive”; as for `NNC(=S)NCc1cccs1`, “inactive”.
For `C[C@H](CO)N1C[C@H](C)[C@H](CN(C)Cc2ccc(C(F)(F)F)cc2)Oc2c(NC(=O)CCCCCC(=O)Nc3ccccc3N)cccc2C1=O`, the cytotoxicity call was “inactive”.
Consider `C[C@@H]1CN([C@H](C)CO)C(=O)Cc2cc(NC(=O)c3ccncc3)ccc2O[C@@H]1CN(C)Cc1ccc2c(c1)OCO2`, for which the cytotoxicity call is “inactive”.
The entry for `C[C@@H]1CCCCO[C@@H](CN(C)C(=O)c2ccccc2)[C@H](C)CN([C@@H](C)CO)C(=O)c2cc(NS(=O)(=O)c3ccccc3)ccc2O1` is “inactive”.
Turning to `C[C@@H]1CCCCO[C@@H](CN(C)C(=O)Nc2cccc3ccccc23)[C@H](C)CN([C@H](C)CO)C(=O)c2cc(N(C)C)ccc2O1`, the cytotoxicity call is “inactive”.
